Experimental data from PubChem BioAssay (NCATS).
Results filed as inconclusive are left out. Values without a mark were called inactive. Activity calls are given as the source filed them. Calls follow the shape of the dose curve; as a rule, active = well fitted inhibition curve with a large enough effect; inconclusive = small, poorly fitted or top-dose-only effect; inactive = flat fitted curve, though single readings scatter.

Assay: BET inhibitor-based combinations targeting novel dependencies in MECOM-rearranged (r) AML: AML-194 cell line (AID 2202237; also: nearly all actives have a fitted effect of over 40% in size;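 as to viability (% of control): plate controls were vehicle wells for no effect and wells without cells for full effect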)
Conditions: AML-194 (MECOM-r AML) viability, CellTiter-Glo, 48 h; series mostly up to 46 µM; viability (% of control): at the top concentration
How it was run: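 Cells were plated at 500 per well and exposed to an 11-point dose series of each drug for 48 hr. Viability was measured by CellTiter-Glo luminescence, normalized to DMSO and empty-well controls, and summarized as AUC and per-cell-line Z-AUC.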
Potency is read from the fitted curve at half-maximal effect.

SMILES	Potency	viability (% of control) [%]
Cc1cnc(Nc2ccc(F)cc2Cl)nc1-c1c[nH]c(C(=O)N[C@H](CO)c2cccc(Cl)c2)c1	18.6 µM (active)	–
C[C@H](c1ccc(F)cc1CCCC(=O)O)N(c1cc(F)ccc1F)S(=O)(=O)c1ccc(Cl)cc1	–	98.9
Cc1ccc(Nc2nccc(N(C)c3ccc4c(C)n(C)nc4c3)n2)cc1S(N)(=O)=O	18.6 µM (active)	–
Clc1ccc(C2(c3ccc(-c4cn[nH]c4)cc3)CCNCC2)cc1	20.9 µM (active)	–
O=C(Nc1ccc(OC(F)(F)F)cc1)c1sccc1NCc1ccnc2ccccc12	5.9 µM (active)	–
C=C1C[C@@]2(O)O[C@@]3(C[C@H]2C(C)C)[C@@H](C)CC[C@@H]13	–	106
Cc1[nH]c(/C=C2\C(=O)Nc3ccc(F)cc32)c(C)c1C(=O)NCCN1CCCC1	7.23 µM (active)	–
N#CC1(c2cccc(C(=O)Nc3cc(Oc4ccc5nc(NC(=O)C6CC6)sc5n4)ccc3F)c2Cl)CC1	–	64.7
CC(C)[C@@H](CS(=O)(=O)C(C)C)N1C(=O)[C@@](C)(CC(=O)O)C[C@H](c2cccc(Cl)c2)[C@H]1c1ccc(Cl)cc1	2.35 µM (active)	–
Cc1cccc(-c2[nH]c(CNc3ccccc3F)nc2-c2ccc3ncnn3c2)n1	–	108
